Drawing on paper PMC7862700, “An all-to-all approach to the identification of sequence-specific readers for epigenetic DNA modifications on cytosine”, this text covers binding signal for one sequence.

Common to all, as to assay: DAPPL (digital affinity profiling via proximity ligation, sequencing); 10 mM Tris-HCl pH 7.5, 50 mM NaCl, 1 mM DTT, 4% glycerol, room temperature, 30 min; GST-TFs on glutathione beads, 16-mer random dsDNA library, 0.1% formaldehyde crosslink after washing; high values mean tight binding
Experiment [1] deals with T1, FLI1 (Homo sapiens, UniProt Q01543 1-452).
T1 sequence: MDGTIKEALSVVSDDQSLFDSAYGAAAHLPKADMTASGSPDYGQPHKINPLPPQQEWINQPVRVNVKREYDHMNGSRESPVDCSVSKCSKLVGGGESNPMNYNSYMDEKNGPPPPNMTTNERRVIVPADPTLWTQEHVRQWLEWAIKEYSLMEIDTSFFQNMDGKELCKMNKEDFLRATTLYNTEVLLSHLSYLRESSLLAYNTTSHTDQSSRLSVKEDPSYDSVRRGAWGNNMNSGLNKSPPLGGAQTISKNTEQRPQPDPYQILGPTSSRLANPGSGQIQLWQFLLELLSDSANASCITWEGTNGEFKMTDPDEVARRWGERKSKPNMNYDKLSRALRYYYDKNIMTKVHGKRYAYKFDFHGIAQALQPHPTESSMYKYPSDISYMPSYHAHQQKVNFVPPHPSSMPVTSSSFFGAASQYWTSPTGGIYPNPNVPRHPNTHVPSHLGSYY
To be noted: protein: recombinant; tags: N-terminal GST; dsDNA, one strand shown. The gist of the method:
(§1)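 Human transcription factors were made in yeast as GST fusions, captured on glutathione beads and barcoded with DNA. With a tag-only sample included, the pool was incubated with 200 nmole of a random double-stranded 16-mer DNA library in Tris/NaCl/DTT/glycerol buffer at room temperature for 30 min, then crosslinked with 0.1% formaldehyde after washing, ligated by proximity, amplified and sequenced. For binding signal, each hexamer's read frequency for a factor is divided by its frequency for the tag-only sample.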

Experiment [2] concerns the target T2, ELK1 (Homo sapiens, UniProt P19419 1-428).
T2 sequence: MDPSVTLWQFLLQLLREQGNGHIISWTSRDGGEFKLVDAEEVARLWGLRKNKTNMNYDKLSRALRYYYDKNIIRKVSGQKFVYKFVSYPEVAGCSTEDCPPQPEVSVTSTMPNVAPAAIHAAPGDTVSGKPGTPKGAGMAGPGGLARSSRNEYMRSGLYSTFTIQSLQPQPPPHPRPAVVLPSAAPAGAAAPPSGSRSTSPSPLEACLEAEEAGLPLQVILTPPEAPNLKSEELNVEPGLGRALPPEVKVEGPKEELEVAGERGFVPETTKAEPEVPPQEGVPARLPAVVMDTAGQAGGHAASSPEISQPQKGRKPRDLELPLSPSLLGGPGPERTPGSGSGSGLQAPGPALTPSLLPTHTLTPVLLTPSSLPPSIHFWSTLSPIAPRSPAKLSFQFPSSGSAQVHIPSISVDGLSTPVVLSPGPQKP
To be noted: protein: recombinant; tags: N-terminal GST; dsDNA, one strand shown. The method in brief:
as §1

Experiment [3] addresses T3, GABPA (Homo sapiens, UniProt Q06546 1-454).
T3 sequence: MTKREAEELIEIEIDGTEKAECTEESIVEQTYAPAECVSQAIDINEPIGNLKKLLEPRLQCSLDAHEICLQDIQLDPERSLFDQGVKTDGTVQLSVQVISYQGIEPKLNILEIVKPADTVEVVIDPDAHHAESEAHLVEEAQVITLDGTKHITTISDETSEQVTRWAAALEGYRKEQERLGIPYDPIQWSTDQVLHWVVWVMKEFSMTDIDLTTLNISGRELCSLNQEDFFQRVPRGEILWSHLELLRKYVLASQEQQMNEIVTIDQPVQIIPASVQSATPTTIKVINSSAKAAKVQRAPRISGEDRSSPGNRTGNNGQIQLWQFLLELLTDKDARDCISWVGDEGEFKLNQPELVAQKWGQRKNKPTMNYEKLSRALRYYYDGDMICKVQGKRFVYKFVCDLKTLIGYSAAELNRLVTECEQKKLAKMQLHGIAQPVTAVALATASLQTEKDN
Particulars: protein: recombinant; tags: N-terminal GST; dsDNA, one strand shown. The gist of the method:
as §1

Experiment [4] deals with T4, ERG (Homo sapiens, UniProt P11308 1-479).
T4 sequence: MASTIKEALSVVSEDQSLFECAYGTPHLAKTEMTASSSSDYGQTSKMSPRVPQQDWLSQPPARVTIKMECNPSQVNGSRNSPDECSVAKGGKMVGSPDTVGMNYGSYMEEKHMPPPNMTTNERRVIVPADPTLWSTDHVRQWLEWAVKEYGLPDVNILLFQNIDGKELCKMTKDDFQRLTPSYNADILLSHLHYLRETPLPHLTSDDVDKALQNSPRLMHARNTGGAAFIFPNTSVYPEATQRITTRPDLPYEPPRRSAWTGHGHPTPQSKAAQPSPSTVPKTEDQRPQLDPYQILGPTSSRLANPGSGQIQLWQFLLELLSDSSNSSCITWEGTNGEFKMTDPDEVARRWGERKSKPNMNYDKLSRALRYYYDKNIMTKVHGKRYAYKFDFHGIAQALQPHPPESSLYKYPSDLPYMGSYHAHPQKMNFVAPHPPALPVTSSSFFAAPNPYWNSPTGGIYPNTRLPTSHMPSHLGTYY
Particulars: protein: recombinant; tags: N-terminal GST; dsDNA, one strand shown. The method in brief: as §1

For experiment [5], the target named is ELF1 (Homo sapiens, UniProt P32519 1-619). To be noted: protein: recombinant; tags: N-terminal GST; dsDNA, one strand shown. The gist of the method:
as §1

In experiment [6] the target is T5, EHF (Homo sapiens, UniProt Q9NZC4 1-300).
T5 sequence: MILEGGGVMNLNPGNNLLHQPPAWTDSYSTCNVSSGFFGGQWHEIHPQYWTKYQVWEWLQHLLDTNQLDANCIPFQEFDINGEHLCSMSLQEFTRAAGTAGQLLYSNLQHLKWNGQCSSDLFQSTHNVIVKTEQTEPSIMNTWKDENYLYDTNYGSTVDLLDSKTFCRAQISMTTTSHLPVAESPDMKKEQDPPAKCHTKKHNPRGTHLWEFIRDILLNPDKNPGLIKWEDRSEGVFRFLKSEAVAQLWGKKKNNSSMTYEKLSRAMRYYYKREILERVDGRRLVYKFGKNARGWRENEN
To be noted: protein: recombinant; tags: N-terminal GST; dsDNA, one strand shown. The method in brief: as §1

For experiment [7], the target named is SPI1 (Homo sapiens, UniProt P17947 1-270). Particulars: protein: recombinant; tags: N-terminal GST; dsDNA, one strand shown. The method in brief:
as §1

Experiment [8] has as its target SPIB (Homo sapiens, UniProt Q01892 1-262). Particulars: protein: recombinant; tags: N-terminal GST; dsDNA, one strand shown. The method in brief:
as §1

The target of experiment [9] is T6, ELK3 (Homo sapiens, UniProt P41970 1-407).
T6 sequence: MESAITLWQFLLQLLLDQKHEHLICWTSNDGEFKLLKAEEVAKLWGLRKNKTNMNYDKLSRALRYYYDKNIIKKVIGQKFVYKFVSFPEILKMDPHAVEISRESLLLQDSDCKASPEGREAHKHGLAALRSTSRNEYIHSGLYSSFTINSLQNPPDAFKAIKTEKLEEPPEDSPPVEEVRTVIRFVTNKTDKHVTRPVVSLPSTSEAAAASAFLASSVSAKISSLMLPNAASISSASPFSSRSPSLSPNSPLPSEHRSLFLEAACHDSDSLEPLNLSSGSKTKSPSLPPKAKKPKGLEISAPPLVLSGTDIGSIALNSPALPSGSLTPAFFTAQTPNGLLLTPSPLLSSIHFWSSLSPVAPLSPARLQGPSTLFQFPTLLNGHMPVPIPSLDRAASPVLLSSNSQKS
Particulars: protein: recombinant; tags: N-terminal GST; dsDNA, one strand shown. The method in brief: as §1

The target of experiment [10] is T7, FEV (Homo sapiens, UniProt Q99581 1-238).
T7 sequence: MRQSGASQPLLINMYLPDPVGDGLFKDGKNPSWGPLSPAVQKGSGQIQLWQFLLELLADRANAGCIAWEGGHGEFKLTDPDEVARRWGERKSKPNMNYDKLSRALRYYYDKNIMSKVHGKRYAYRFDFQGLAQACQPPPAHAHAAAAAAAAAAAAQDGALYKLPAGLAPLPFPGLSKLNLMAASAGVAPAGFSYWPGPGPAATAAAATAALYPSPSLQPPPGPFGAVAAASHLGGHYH
To be noted: protein: recombinant; tags: N-terminal GST; dsDNA, one strand shown. The method in brief:
as §1

In experiment [11] the target is ETV5 (Homo sapiens, UniProt P41161 1-510). Particulars: protein: recombinant; tags: N-terminal GST; dsDNA, one strand shown. The method in brief: as §1
Sequence of ETV5 (P41161 whole entry): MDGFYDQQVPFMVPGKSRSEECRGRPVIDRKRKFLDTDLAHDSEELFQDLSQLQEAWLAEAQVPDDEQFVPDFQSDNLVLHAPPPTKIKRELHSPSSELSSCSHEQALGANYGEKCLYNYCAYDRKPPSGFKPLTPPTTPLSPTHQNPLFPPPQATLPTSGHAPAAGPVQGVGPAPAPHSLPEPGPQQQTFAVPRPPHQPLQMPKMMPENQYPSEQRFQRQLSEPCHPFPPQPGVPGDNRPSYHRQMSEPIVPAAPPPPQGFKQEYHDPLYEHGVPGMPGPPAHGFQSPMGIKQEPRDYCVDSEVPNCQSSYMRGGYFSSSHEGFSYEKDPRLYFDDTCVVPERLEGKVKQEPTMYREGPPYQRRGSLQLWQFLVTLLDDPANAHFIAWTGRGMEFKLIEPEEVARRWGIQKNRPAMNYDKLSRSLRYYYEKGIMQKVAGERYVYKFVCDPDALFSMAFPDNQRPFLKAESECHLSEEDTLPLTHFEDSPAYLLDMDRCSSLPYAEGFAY
Experiment [12] has as its target HSF1 (Homo sapiens, UniProt Q00613 1-529). To be noted: protein: recombinant; tags: N-terminal GST; chain copies: 3; dsDNA, one strand shown. The gist of the method: as §1
Experiment [13] concerns the target T8, SPIC (Homo sapiens, UniProt Q8N5J4 1-248).
T8 sequence: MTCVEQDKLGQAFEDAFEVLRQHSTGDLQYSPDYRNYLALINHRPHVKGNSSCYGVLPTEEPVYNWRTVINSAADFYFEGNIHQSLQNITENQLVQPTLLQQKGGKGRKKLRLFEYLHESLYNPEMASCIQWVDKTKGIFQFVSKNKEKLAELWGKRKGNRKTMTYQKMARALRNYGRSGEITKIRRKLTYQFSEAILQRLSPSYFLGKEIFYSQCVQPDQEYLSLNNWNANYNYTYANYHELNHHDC
To be noted: protein: recombinant; tags: N-terminal GST; dsDNA, one strand shown. The gist of the method: as §1

Experiment [14] concerns the target ELF4 (Homo sapiens, UniProt Q99607 1-663). Particulars: protein: recombinant; tags: N-terminal GST; dsDNA, one strand shown. The method in brief: as §1
The target in experiment [15] is T9, ELK4 (Homo sapiens, UniProt P28324-2 1-405).
T9 sequence: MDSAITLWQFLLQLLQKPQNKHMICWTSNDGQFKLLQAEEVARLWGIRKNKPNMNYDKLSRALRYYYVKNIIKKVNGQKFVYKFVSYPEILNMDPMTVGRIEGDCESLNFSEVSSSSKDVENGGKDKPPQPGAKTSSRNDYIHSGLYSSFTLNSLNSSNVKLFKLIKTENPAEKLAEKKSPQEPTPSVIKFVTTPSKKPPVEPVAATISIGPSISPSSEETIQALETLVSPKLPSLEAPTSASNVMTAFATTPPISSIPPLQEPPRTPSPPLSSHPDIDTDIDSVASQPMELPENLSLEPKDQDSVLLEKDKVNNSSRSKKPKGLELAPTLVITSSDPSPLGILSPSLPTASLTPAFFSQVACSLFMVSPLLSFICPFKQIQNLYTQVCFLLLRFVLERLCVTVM
Particulars: protein: recombinant; tags: N-terminal GST; dsDNA, one strand shown. The method in brief: as §1

The target in experiment [16] is T10, ETV2 (Homo sapiens, UniProt O00321 1-342).
T10 sequence: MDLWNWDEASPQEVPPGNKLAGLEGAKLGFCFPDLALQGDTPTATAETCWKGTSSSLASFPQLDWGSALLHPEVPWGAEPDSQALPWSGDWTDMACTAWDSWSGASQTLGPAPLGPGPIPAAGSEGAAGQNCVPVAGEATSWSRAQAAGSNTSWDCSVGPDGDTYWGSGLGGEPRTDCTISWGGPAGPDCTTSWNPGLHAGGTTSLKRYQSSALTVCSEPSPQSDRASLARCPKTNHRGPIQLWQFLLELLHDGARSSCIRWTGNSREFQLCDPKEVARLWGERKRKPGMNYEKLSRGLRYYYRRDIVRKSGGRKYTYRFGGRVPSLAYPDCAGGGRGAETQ
To be noted: protein: recombinant; tags: N-terminal GST; dsDNA, one strand shown. The method in brief:
as §1

Experiment [17] deals with T11, ELF3 (Homo sapiens, UniProt P78545 1-371).
T11 sequence: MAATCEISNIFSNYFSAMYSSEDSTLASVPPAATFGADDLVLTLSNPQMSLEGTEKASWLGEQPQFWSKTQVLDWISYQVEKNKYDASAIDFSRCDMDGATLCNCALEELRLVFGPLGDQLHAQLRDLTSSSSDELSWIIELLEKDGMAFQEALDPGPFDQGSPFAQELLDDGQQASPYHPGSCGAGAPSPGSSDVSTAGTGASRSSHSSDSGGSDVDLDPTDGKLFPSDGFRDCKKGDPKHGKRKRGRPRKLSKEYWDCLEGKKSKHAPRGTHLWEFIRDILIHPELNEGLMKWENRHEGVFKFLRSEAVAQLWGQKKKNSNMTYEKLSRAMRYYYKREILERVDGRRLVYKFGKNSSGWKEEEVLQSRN
To be noted: protein: recombinant; tags: N-terminal GST; dsDNA, one strand shown. The method in brief: as §1

In experiment [18] the target is CRX (Homo sapiens, UniProt O43186 1-299). Particulars: protein: recombinant; tags: N-terminal GST; dsDNA, one strand shown. The method in brief:
as §1

Experiment [19] addresses ETV1 (Homo sapiens, UniProt P50549 1-477). Particulars: protein: recombinant; tags: N-terminal GST; dsDNA, one strand shown. The gist of the method: as §1

Sequence of ELF1 (P32519 whole entry): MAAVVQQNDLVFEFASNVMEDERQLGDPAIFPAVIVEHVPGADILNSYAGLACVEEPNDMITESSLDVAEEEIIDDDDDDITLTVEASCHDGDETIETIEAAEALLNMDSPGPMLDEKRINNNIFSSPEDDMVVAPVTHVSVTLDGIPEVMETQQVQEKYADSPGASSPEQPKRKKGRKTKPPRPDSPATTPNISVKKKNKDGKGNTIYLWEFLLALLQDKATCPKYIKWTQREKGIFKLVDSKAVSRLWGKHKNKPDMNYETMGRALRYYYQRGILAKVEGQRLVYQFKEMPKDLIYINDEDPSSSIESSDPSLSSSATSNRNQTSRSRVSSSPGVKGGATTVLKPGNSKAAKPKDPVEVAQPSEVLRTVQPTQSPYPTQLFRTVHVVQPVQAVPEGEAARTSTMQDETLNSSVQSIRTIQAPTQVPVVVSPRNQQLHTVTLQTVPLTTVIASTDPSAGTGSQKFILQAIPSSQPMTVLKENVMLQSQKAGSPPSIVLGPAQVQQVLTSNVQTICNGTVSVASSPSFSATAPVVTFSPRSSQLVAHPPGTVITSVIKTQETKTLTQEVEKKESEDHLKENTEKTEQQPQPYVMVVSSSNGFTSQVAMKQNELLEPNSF
Sequence of HSF1 (Q00613 whole entry): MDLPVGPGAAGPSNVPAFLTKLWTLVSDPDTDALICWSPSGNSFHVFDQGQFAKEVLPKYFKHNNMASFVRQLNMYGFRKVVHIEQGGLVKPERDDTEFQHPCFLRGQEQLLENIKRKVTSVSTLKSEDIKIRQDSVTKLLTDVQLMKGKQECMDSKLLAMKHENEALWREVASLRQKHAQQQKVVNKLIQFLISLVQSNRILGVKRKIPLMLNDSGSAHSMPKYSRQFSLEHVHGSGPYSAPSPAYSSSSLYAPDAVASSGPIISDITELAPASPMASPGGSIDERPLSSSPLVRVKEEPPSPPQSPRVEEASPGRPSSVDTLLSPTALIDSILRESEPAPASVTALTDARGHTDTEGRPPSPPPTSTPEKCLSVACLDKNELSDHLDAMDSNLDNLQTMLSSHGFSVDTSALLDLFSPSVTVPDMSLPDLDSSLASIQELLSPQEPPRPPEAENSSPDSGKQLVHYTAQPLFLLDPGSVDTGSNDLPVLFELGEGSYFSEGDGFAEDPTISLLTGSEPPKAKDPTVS
Sequence of ELF4 (Q99607 whole entry): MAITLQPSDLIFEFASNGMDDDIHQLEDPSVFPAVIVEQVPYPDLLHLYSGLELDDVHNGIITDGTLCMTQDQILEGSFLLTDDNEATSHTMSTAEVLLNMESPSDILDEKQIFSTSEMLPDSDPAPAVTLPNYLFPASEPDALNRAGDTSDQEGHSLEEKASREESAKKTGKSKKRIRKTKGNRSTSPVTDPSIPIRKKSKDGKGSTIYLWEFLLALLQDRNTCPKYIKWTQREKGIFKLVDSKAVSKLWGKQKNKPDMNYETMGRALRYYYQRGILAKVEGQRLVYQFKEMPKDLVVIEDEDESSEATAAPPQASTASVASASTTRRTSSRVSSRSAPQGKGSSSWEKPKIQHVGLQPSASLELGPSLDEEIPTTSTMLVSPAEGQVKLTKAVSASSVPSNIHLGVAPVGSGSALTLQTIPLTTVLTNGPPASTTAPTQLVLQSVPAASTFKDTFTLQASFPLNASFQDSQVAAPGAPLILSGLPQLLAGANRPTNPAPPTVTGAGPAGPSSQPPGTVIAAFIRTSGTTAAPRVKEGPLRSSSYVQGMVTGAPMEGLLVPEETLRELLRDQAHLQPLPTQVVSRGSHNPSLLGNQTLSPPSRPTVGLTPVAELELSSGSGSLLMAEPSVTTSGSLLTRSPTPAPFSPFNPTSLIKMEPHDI
Sequence of SPIB (Q01892 whole entry): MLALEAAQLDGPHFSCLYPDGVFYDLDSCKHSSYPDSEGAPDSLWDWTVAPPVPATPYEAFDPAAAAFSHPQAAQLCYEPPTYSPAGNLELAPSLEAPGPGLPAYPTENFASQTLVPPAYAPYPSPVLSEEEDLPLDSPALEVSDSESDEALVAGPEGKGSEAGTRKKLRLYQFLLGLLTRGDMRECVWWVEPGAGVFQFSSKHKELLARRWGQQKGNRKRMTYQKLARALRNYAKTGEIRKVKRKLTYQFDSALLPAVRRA
Sequence of ETV1 (P50549 whole entry): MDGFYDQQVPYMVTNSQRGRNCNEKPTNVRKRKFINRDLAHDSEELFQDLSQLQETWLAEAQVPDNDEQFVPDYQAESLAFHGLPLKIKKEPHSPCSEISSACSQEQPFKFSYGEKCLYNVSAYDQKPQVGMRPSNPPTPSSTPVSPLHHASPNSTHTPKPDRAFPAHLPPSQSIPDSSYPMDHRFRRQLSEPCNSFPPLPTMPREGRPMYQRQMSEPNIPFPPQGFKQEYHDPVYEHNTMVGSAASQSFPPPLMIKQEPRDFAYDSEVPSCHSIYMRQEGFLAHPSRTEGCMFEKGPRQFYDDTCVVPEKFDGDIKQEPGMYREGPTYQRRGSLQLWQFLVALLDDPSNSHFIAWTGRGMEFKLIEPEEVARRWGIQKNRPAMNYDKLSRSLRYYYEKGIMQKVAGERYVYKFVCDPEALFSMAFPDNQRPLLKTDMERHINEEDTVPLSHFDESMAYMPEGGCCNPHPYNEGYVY
Sequence of CRX (O43186 whole entry): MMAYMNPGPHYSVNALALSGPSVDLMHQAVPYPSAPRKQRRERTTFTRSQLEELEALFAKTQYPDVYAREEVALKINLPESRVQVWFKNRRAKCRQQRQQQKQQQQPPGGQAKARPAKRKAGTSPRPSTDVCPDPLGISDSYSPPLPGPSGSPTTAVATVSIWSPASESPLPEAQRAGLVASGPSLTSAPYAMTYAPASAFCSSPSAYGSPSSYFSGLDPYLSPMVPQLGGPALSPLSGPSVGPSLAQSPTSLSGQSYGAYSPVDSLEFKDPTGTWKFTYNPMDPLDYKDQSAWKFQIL

As to AATCCG, the binding signal in [1] was 1.53 fold enrichment (6-mer frequency, TF over GST control); in experiment [2] it was 1.62 fold enrichment (6-mer frequency, TF over GST control); in experiment [3], 1.44 fold enrichment (6-mer frequency, TF over GST control); in experiment [4], 1.84 fold enrichment (6-mer frequency, TF over GST control); in experiment [5], 1.5 fold enrichment (6-mer frequency, TF over GST control); in experiment [6] it was 1.55 fold enrichment (6-mer frequency, TF over GST control). In addition, the binding signal in [7] is 1.59 fold enrichment (6-mer frequency, TF over GST control); in experiment [8] it was 1.68 fold enrichment (6-mer frequency, TF over GST control); in experiment [9], 1.5 fold enrichment (6-mer frequency, TF over GST control); in experiment [10], 2.44 fold enrichment (6-mer frequency, TF over GST control); in experiment [11] it was 1.65 fold enrichment (6-mer frequency, TF over GST control); in experiment [12], 2.09 fold enrichment (6-mer frequency, TF over GST control). Besides, the binding signal in experiment [13] is 1.48 fold enrichment (6-mer frequency, TF over GST control); in experiment [14] it was 1.46 fold enrichment (6-mer frequency, TF over GST control); in [15] it was 1.33 fold enrichment (6-mer frequency, TF over GST control); in experiment [16], 1.47 fold enrichment (6-mer frequency, TF over GST control); in experiment [17], 1.32 fold enrichment (6-mer frequency, TF over GST control); in experiment [18], 3.2 fold enrichment (6-mer frequency, TF over GST control). Further, the binding signal in experiment [19] was 1.43 fold enrichment (6-mer frequency, TF over GST control).
